According to PubChem BioAssay (NCI):
Compounds without any hit were thinned out: in the full panel of roughly 83,000, 20% have a hit.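 Negative percent growth values reflect cell death: -40 means 40% of the cells present at the start died, and -100 means all died.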 Calls of active or inactive are those of the source. Rule for the calls: active = growth percent below 10; inactive = the rest.

Tests used:
Assay in all cases: NCI-60 one-dose screen, 48 h (100 = growth as untreated, 0 = no growth, -100 = all killed)
SR leukemia = conditions: 10 µM unless noted
RPMI-8226 leukemia = conditions: 10 µM unless noted
OVCAR-8 ovarian = conditions: 10 µM unless noted
OVCAR-5 ovarian = conditions: 10 µM unless noted
OVCAR-4 ovarian = conditions: 10 µM unless noted
SK-OV-3 ovarian = conditions: 10 µM unless noted
IGROV1 ovarian = conditions: 10 µM unless noted
OVCAR-3 ovarian = conditions: 10 µM unless noted
HS 578T breast = conditions: 10 µM
NCI/ADR-RES ovarian = conditions: 10 µM unless noted
T-47D breast = conditions: 10 µM unless noted
BT-549 breast = conditions: 10 µM unless noted
MDA-MB-435 melanoma = conditions: 10 µM unless noted
SW-620 colon = conditions: 10 µM unless noted
MCF7 breast = conditions: 10 µM unless noted
HCT-116 colon = conditions: 10 µM unless noted
HCC-2998 colon = conditions: 10 µM unless noted
KM12 colon = conditions: 10 µM unless noted

Measured: growth

Clc1ccc(Nc2ncnc3c2sc2ncccc23)c(Cl)c1
active: SR leukemia 9.78% | OVCAR-8 ovarian 4.31%
inactive: RPMI-8226 leukemia 30% | OVCAR-5 ovarian 59.5% | OVCAR-4 ovarian 84.9% | SK-OV-3 ovarian 25.5% | IGROV1 ovarian 70.4% | OVCAR-3 ovarian 55.5% | HS 578T breast 95.8% | NCI/ADR-RES ovarian 15% | T-47D breast 36.7% | BT-549 breast 44.6% | MDA-MB-435 melanoma 36.3% | SW-620 colon 47.9% | MCF7 breast 18.4% | HCT-116 colon 27.6% | HCC-2998 colon 59.6%

Cc1ccc2cc3c(NC(=O)c4cccnc4)nn(C)c3nc2c1
inactive: SR leukemia 95.8% | RPMI-8226 leukemia 76.3% | OVCAR-8 ovarian 94.6% | OVCAR-5 ovarian 102% | OVCAR-4 ovarian 97.1% | SK-OV-3 ovarian 94.2% | IGROV1 ovarian 80.6% | OVCAR-3 ovarian 91.1% | HS 578T breast 96% | NCI/ADR-RES ovarian 95% | T-47D breast 69.6% | BT-549 breast 97.4% | MDA-MB-435 melanoma 95.5% | SW-620 colon 92.5% | MCF7 breast 81.6% | HCT-116 colon 86.2% | HCC-2998 colon 91% | KM12 colon 85.6%

OC(c1cc(-c2ccc(C(F)(F)F)cc2)nc(-c2ccc(C(F)(F)F)cc2)c1)C1CCCCN1 (configuration not stated)
active: SR leukemia -64.8% | RPMI-8226 leukemia -48.4% | OVCAR-8 ovarian -64.5% | OVCAR-5 ovarian -77% | OVCAR-4 ovarian -92% | SK-OV-3 ovarian -74.3% | IGROV1 ovarian -65.2% | OVCAR-3 ovarian -90.4% | HS 578T breast -55.5% | NCI/ADR-RES ovarian -68.6% | T-47D breast -67.9% | BT-549 breast -79% | MDA-MB-435 melanoma -58.3% | SW-620 colon -70.5% | MCF7 breast -80.8% | HCT-116 colon -77.3% | HCC-2998 colon -70.8%

COc1ccc(/C(=C\c2cc(OC)c(OC)c(OC)c2)C(=O)N2CCCNCC2)cc1
inactive: SR leukemia 103% | RPMI-8226 leukemia 107% | OVCAR-8 ovarian 103% | OVCAR-5 ovarian 111% | OVCAR-4 ovarian 112% | SK-OV-3 ovarian 103% | IGROV1 ovarian 113% | OVCAR-3 ovarian 116% | HS 578T breast 107% | NCI/ADR-RES ovarian 112% | T-47D breast 93.1% | BT-549 breast 114% | MDA-MB-435 melanoma 111% | SW-620 colon 108% | MCF7 breast 97.3% | HCT-116 colon 104% | HCC-2998 colon 99.8%

CC[C@H](Nc1nc(N)nc(N)c1Cl)c1nc2cccc(NCc3ccc(C(=O)NO)cc3)c2c(=O)n1-c1ccccc1
active: SR leukemia -5.94% | RPMI-8226 leukemia 3.83% | OVCAR-8 ovarian -29.1% | OVCAR-4 ovarian 5.36% | SK-OV-3 ovarian -14.4% | IGROV1 ovarian -46.6% | OVCAR-3 ovarian -22.1% | T-47D breast 6.8% | MDA-MB-435 melanoma -51.2% | HCT-116 colon -63.6% | HCC-2998 colon -14.4% | KM12 colon -38.3%
inactive: OVCAR-5 ovarian 21.9% | HS 578T breast 20.9% | NCI/ADR-RES ovarian 81.8% | BT-549 breast 37.4% | SW-620 colon 19.9% | MCF7 breast 13%

Cc1c(O)c(=O)n(-c2ccccc2)n1C
inactive: SR leukemia 91.4% | RPMI-8226 leukemia 104% | OVCAR-8 ovarian 109% | OVCAR-5 ovarian 87.2% | OVCAR-4 ovarian 111% | SK-OV-3 ovarian 105% | IGROV1 ovarian 117% | OVCAR-3 ovarian 108% | HS 578T breast 127% | NCI/ADR-RES ovarian 105% | T-47D breast 99.5% | BT-549 breast 109% | MDA-MB-435 melanoma 109% | SW-620 colon 114% | MCF7 breast 101% | HCT-116 colon 109% | HCC-2998 colon 97.3%

O=C(O)c1ccccc1N=Cc1ccccc1
inactive: SR leukemia 95.9% | RPMI-8226 leukemia 101% | OVCAR-8 ovarian 106% | OVCAR-5 ovarian 108% | OVCAR-4 ovarian 107% | SK-OV-3 ovarian 104% | IGROV1 ovarian 101% | OVCAR-3 ovarian 115% | HS 578T breast 106% | NCI/ADR-RES ovarian 100% | T-47D breast 101% | BT-549 breast 112% | MDA-MB-435 melanoma 95.2% | SW-620 colon 107% | MCF7 breast 109% | HCT-116 colon 101% | HCC-2998 colon 102% | KM12 colon 105%

Nc1nc(N)c2cc(Sc3ccc(Cl)cc3)ccc2n1
inactive: RPMI-8226 leukemia 20.1% | OVCAR-8 ovarian 34.8% | OVCAR-5 ovarian 39.4% | OVCAR-4 ovarian 70.2% | SK-OV-3 ovarian 59.7% | IGROV1 ovarian 22.9% | OVCAR-3 ovarian 25.7% | HS 578T breast 45.4% | NCI/ADR-RES ovarian 36.2% | T-47D breast 56.4% | BT-549 breast 54.7% | MDA-MB-435 melanoma 28.6% | SW-620 colon 25.8% | MCF7 breast 19.7% | HCT-116 colon 16.2% | KM12 colon 20.5%
active: SR leukemia 7.93% | HCC-2998 colon 6.07%

COc1ccc2nc(NC(=O)/C(=C/c3cc(OC)c(OC)c(OC)c3)c3ccc(OC)c(OC)c3)sc2c1
inactive: SR leukemia 73% | RPMI-8226 leukemia 96.6% | OVCAR-8 ovarian 90% | OVCAR-5 ovarian 91.9% | OVCAR-4 ovarian 93.4% | SK-OV-3 ovarian 104% | IGROV1 ovarian 81.6% | OVCAR-3 ovarian 84.4% | HS 578T breast 103% | NCI/ADR-RES ovarian 89% | T-47D breast 74.4% | BT-549 breast 101% | MDA-MB-435 melanoma 101% | SW-620 colon 102% | MCF7 breast 87.1% | HCT-116 colon 96.3% | HCC-2998 colon 113% | KM12 colon 101%

COc1ccc(/C=C(/C(=O)N2CCN(c3ccccc3)CC2)c2cc(OC)c(OC)c(OC)c2)cc1N
active: RPMI-8226 leukemia 7.73% | OVCAR-3 ovarian -43.8% | NCI/ADR-RES ovarian 7.6% | BT-549 breast 9.88% | MDA-MB-435 melanoma -48.7% | HCT-116 colon 9.1%
inactive: SR leukemia 12.5% | OVCAR-8 ovarian 19.7% | OVCAR-5 ovarian 53.2% | OVCAR-4 ovarian 52.3% | SK-OV-3 ovarian 36.9% | IGROV1 ovarian 36.3% | HS 578T breast 36.6% | T-47D breast 65.3% | SW-620 colon 25.9% | MCF7 breast 19.9% | HCC-2998 colon 25.3% | KM12 colon 14.4%

CC(=O)Nc1ccc(Cl)cc1Cl
inactive: SR leukemia 44.3% | RPMI-8226 leukemia 121% | OVCAR-8 ovarian 97.6% | OVCAR-5 ovarian 102% | OVCAR-4 ovarian 105% | SK-OV-3 ovarian 108% | IGROV1 ovarian 60.8% | OVCAR-3 ovarian 118% | HS 578T breast 178% | NCI/ADR-RES ovarian 115% | T-47D breast 103% | BT-549 breast 120% | MDA-MB-435 melanoma 96% | SW-620 colon 116% | MCF7 breast 100% | HCT-116 colon 105% | HCC-2998 colon 106% | KM12 colon 112%

O=C(OCc1ccc2c(Cl)cc(Cl)c(O)c2n1)c1cc2ccccc2[nH]1
active: SR leukemia 0.939% | RPMI-8226 leukemia -37.4% | OVCAR-8 ovarian -24.9% | OVCAR-5 ovarian -55.2% | OVCAR-4 ovarian -70.4% | IGROV1 ovarian -89.5% | OVCAR-3 ovarian -92.1% | HS 578T breast -14.4% | NCI/ADR-RES ovarian -35.3% | T-47D breast -57.2% | BT-549 breast -76.3% | MDA-MB-435 melanoma -89.4% | SW-620 colon -66.2% | MCF7 breast -35.7% | HCT-116 colon -73.3% | HCC-2998 colon -73.1% | KM12 colon -63.9%
inactive: SK-OV-3 ovarian 67.5%

CC(CN1CCN(CCOCCO)CC1)CN1c2ccccc2Sc2ccc(Cl)cc21 (configuration not stated)
inactive: RPMI-8226 leukemia 60% | OVCAR-8 ovarian 97.2% | OVCAR-5 ovarian 71.7% | OVCAR-4 ovarian 75.7% | SK-OV-3 ovarian 90.4% | IGROV1 ovarian 60.1% | OVCAR-3 ovarian 67% | HS 578T breast 60.6% | NCI/ADR-RES ovarian 68.7% | T-47D breast 62.7% | BT-549 breast 79.1% | MDA-MB-435 melanoma 22.4% | SW-620 colon 63.6% | MCF7 breast 55.6% | HCT-116 colon 37.5% | HCC-2998 colon 39.5% | KM12 colon 28%
active: SR leukemia -2.53%

CCN(C)CCCOc1ccc(/C(=C(\C)Cc2cccc(OC)c2)c2ccc(OC(C)=O)cc2)cc1
inactive: RPMI-8226 leukemia 102% | OVCAR-8 ovarian 105% | OVCAR-5 ovarian 99.6% | OVCAR-4 ovarian 103% | SK-OV-3 ovarian 93.7% | IGROV1 ovarian 102% | OVCAR-3 ovarian 105% | HS 578T breast 94% | NCI/ADR-RES ovarian 101% | T-47D breast 75.6% | BT-549 breast 92.3% | MDA-MB-435 melanoma 97.1% | SW-620 colon 106% | MCF7 breast 51.4% | HCT-116 colon 99.7% | HCC-2998 colon 101% | KM12 colon 106%
active: SR leukemia -8.45%

COC(=O)CNS(=O)(=O)c1ccc2c(c1)Cc1cc(S(=O)(=O)NCC(=O)OC)ccc1-2
inactive: SR leukemia 102% | RPMI-8226 leukemia 103% | OVCAR-8 ovarian 97.3% | OVCAR-5 ovarian 103% | OVCAR-4 ovarian 102% | SK-OV-3 ovarian 97.7% | IGROV1 ovarian 96.5% | OVCAR-3 ovarian 102% | HS 578T breast 95.7% | NCI/ADR-RES ovarian 105% | T-47D breast 99.5% | BT-549 breast 100% | MDA-MB-435 melanoma 103% | SW-620 colon 102% | MCF7 breast 95.5% | HCT-116 colon 109% | HCC-2998 colon 111% | KM12 colon 109%

NCCCOc1cc2ccccc2cc1C(=O)NCCCOc1cc2ccccc2cc1C(=O)Nc1ccc(Cl)cc1O
active: SR leukemia -7.88% | RPMI-8226 leukemia -18.3% | OVCAR-8 ovarian -57.6% | OVCAR-5 ovarian -92.5% | OVCAR-4 ovarian -77.4% | SK-OV-3 ovarian -80.4% | IGROV1 ovarian -31.6% | OVCAR-3 ovarian -31.2% | T-47D breast -67.6% | BT-549 breast -39.8% | MDA-MB-435 melanoma -85.5% | SW-620 colon -73.9% | MCF7 breast -93.5% | HCT-116 colon -85.8% | HCC-2998 colon -92.3% | KM12 colon -2.6%
inactive: HS 578T breast 14.5% | NCI/ADR-RES ovarian 29.2%

O=C1CC2(O)CSc3nc(=O)cc(n32)N1 (configuration not stated)
inactive: SR leukemia 102% | RPMI-8226 leukemia 99% | OVCAR-8 ovarian 107% | OVCAR-5 ovarian 105% | OVCAR-4 ovarian 121% | SK-OV-3 ovarian 102% | IGROV1 ovarian 109% | OVCAR-3 ovarian 115% | HS 578T breast 121% | NCI/ADR-RES ovarian 112% | T-47D breast 104% | BT-549 breast 107% | MDA-MB-435 melanoma 100% | SW-620 colon 112% | MCF7 breast 96% | HCT-116 colon 106% | HCC-2998 colon 120% | KM12 colon 102%
